Hits are enriched below; roughly 7.8% of the tested compounds scored in any of these assays.
PostGolgi yeast = phenotypic screen on post-Golgi transport, primary screen; post-Golgi transport phenotypic cell assay; inhibition, % at 10 µM; actives 0.9% (n = 98,000); AID 739, 2007;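 further: yeast cells grown in 1536-well plates; yeast grown about 18 h at 30C before absorbance read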
PostGolgi ctrl = growth inhibition of yeast control strain, primary screen, counter-screen for post-Golgi transport modulator project | efflux-deficient yeast background strain, growth absorbance A615, 16 h | inhibition, % at 10 µM | actives 5% (n = 98,000) | AID 738, 2007
sEH inhibitor = soluble epoxide hydrolase inhibitors, primary screen, biochemical, human sEH; actives 0.34% (n = 91,000); recombinant human sEH enzymatic activity assay; Bifunctional epoxide hydrolase 2 (Homo sapiens), P34913; inhibition, % at 2 µM; in the data active means inhibition above about 80%
Target sequence (P34913 whole entry, looked up): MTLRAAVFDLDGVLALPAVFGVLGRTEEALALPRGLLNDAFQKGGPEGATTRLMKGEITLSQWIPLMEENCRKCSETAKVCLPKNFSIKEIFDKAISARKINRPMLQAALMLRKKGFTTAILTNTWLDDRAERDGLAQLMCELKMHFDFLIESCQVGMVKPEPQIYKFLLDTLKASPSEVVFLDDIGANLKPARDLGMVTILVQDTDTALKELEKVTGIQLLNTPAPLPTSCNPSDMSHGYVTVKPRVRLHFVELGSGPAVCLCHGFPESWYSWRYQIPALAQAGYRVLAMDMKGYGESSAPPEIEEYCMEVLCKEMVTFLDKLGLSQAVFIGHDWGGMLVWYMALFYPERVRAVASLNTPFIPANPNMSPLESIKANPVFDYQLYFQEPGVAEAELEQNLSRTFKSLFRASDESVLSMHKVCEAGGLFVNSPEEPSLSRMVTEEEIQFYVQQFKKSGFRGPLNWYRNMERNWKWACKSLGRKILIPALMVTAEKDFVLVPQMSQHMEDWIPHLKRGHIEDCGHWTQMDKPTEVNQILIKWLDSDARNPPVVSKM
Cav3 T inh = Cav3.2 calcium influx blockers – cell-based, Fluo-4 calcium fluorescence, FDSS, MLSMR library, primary screen | Cav3.2-expressing cells; active compounds read low | B-score at 10 µM | Voltage-dependent T-type calcium channel subunit alpha-1H (Homo sapiens), O95180 | actives 4% (n = 100,000);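 active means single-dose well whose peak fluorescence ratio is a statistical outlier from its plate by either plate-standardised score or position-corrected B-score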
sEH act = soluble epoxide hydrolase activators, primary screen, biochemical, human sEH; Bifunctional epoxide hydrolase 2 (Homo sapiens), P34913; purified human sEH enzymatic activity, activator screen; actives 0.04% (n = 91,000); activation, % at 2 µM; in the data active means activation above about 37%
A number is an active result; . = inactive; / = not tested or not shown. Unless noted, no stated cut-off is given here; in the data, active means inhibition above about 30%; inactive means the rest.

SMILES	PostGolgi yeast	PostGolgi ctrl	sEH inhibitor	Cav3 T inh	sEH act
O=c1ccn(-c2cccc(C(F)(F)F)c2)nc1-c1ccn(-c2ccccc2)n1	.	.	.	-5.7	.
O=C(O)C[C@@H](O)C(=O)O	/	/	/	.	/
Cc1c(N2C(=O)CSC23C(=O)Nc2ccccc23)c(=O)n(-c2ccccc2)n1C (stereo not given)	.	39.9	.	.	.
O=C(NCc1ccccn1)Nc1ccc(Cl)c(Cl)c1	.	46	.	.	.
CCOC(=O)c1cnc(SC)nc1Sc1cc(Cl)ccc1Cl	33	.	.	.	.
O=C(NCc1ccccn1)c1cc(-n2cnnc2)ccc1Cl	.	.	.	.	.
c1ccc(Nc2nc(N3CCOCC3)nc(N3CCOCC3)n2)cc1	.	32.2	.	/	.
CCOC(=O)c1c(NC(=O)Nc2ccc(Cl)cc2)sc(C)c1C	.	.	.	.	.
O=C(Nc1cccc(Cl)c1)N1CCN(C/C=C/c2ccccc2)CC1	40	.	/	-6	/
Nc1c(-c2ccccc2)cnn1-c1cccc([N+](=O)[O-])c1	.	.	.	.	.
Cc1cccc(OCC(O)Cn2c(NCc3cccnc3)nc3c2c(=O)[nH]c(=O)n3C)c1 (stereo not given)	.	.	/	.	/
CC(CC(C)C(=O)Nc1ccccc1C(C)(C)C)C(=O)O (stereo not given)	/	/	.	.	.
Cc1c(C(=O)Nc2ccc(Oc3ccccc3)cc2)sc2nc3n(c(=O)c12)CCC3	.	31	.	.	.
Cc1ccc(NC2=CC(=O)CC(C)(C)C2)c(N)c1	.	38	.	.	.
O=C(CCNS(=O)(=O)c1cccs1)N1CCc2ccccc2C1	.	.	.	.	.
C(=N\c1ncnc2sccc12)/NOCc1ccccc1	.	66	.	.	.
COC(=O)C1=C2c3[nH]c4ccccc4c3CCN2C(=O)CC1	/	/	/	.	/
CC(=O)c1cccc(NC(=O)CSCc2ccccc2)c1	.	.	.	.	.
OC(Cn1cncn1)(c1ccccc1)c1ccccc1	103	91	.	.	.
Cc1ccccc1NC(=O)N(CCc1nc2ccccc2[nH]1)Cc1ccccc1	/	/	.	-4	.
CC(Sc1nnnn1-c1ccccc1)C(=O)Nc1ccc(Cl)cn1 (stereo not given)	.	.	.	-5.1	.
N#Cc1cc(N)ccc1Sc1ccc(Cl)cc1	.	53	.	.	.
Cc1ccc(C2CC2C(=O)NNC(=S)Nc2cccc(Cl)c2)cc1 (stereo not given)	/	/	.	/	.
O=C(c1cc(-c2ccc(Cl)cc2)n(-c2ccc(Cl)cc2)n1)N1CCOCC1	.	38	.	.	.
CCOC(=O)c1c(C(C)(C)C)oc2ccc(O)cc12	.	52.4	.	.	.
SMILES	PostGolgi yeast	PostGolgi ctrl	sEH inhibitor	Cav3 T inh	sEH act
CCC[C@@H]1CCCO[C@@](C(=O)NCc2cc(C)n(C)n2)(C(F)(F)F)C1	/	/	/	.	/
Cc1cc(C)cc(NC(=O)Cn2c(=O)oc3cc(S(=O)(=O)N4CC(C)CC(C)C4)ccc32)c1 (stereo not given)	.	.	.	-4.28	.
COc1cc(OC)cc(C(=O)N2c3ccc(F)cc3CCC2C)c1 (stereo not given)	.	31.5	.	-4.56	.
COc1ccc(Cc2nnc3n2N=C(c2cc4ccccc4o2)CS3)cc1OC	/	/	.	.	.
CC(=O)N(Cc1c(C)nn(-c2ccccc2)c1Cl)c1ccc(Cl)cc1	.	35	.	-8.3	.
Cc1ccccc1Oc1cccc(C(=O)/C(C#N)=C/N(C)C)c1	.	.	.	.	.
O=C(NC1CCCCC1)N(Cc1ccccc1)Cc1ccco1	.	.	.	-9.12	.
CC1CCc2cc(F)ccc2N1C(=O)c1ccc2c(c1)OCO2 (stereo not given)	.	.	.	.	.
COC(=O)c1cc(-c2c(C)oc3cc(OC(C)C)ccc3c2=O)c(C)o1	.	.	/	.	/
c1cn2c(NC3CCCC3)c(-c3ccc(N4CCOCC4)cc3)nc2cn1	.	.	.	.	.
Cc1c(C(=O)N2CCN(c3ccccc3F)CC2)sc2nc(-c3ccccc3)cn12	.	35.3	.	.	.
COc1ccc(NC(=O)Nc2ccc(N3CCCC3=O)cc2)cc1OC	.	.	/	.	/
O=C(C1CC(c2ccccc2O)=NO1)N1CCCCC1 (stereo not given)	.	.	.	.	.
COc1ccc(NC(=O)COC(=O)CCCc2c[nH]c3ccccc23)cc1OC	.	.	.	.	.
CCC(=O)NS(=O)(=O)c1ccc(-c2c(-c3ccccc3)noc2C)cc1	/	/	/	.	/
COc1ccc(NC(=O)COC(=O)c2ccc(N3CCCC3=O)cc2)cc1OC	.	.	.	-12	.
O=C(c1cn(-c2ccccc2)nc1-c1cccs1)N1CCN(c2ccccc2)CC1	.	44	.	.	.
COc1ccc(C(=O)Nc2nnc(-c3cccs3)s2)cc1	.	.	.	.	.
CCC(C)NS(=O)(=O)c1ccc(OCC(=O)N2CCCC2)cc1 (stereo not given)	/	/	.	.	.
Cc1cc(Cl)ccc1OCc1nc(-c2ccc(O)cc2)n[nH]1	.	96	.	.	.
COC(=O)c1ccccc1NC(=O)CS(=O)(=O)Cc1nc(-c2ccc(C)cc2)oc1C	.	.	.	.	.
Cc1cccc(OCC(=O)NNC(=O)Nc2cccc(Cl)c2)c1C	.	.	.	.	.
CCCCOC(=O)C1=C(C)Nc2ncnn2C1c1cc(OC)c(OC)cc1OC (stereo not given)	.	.	/	.	/
CCN(CC)c1cc(C)c2cc(NC(=O)CNC(C)=O)ccc2n1	.	33	.	.	.
COc1cc(OC)cc(C(=O)N2CCC(N3CCCCCC3)CC2)c1	/	/	.	.	.
SMILES	PostGolgi yeast	PostGolgi ctrl	sEH inhibitor	Cav3 T inh	sEH act
O=C(CCc1nc2ccccc2[nH]1)Nc1ccccc1F	/	/	/	.	/
O=C(c1ncc[nH]1)c1ccccc1C(=O)N1CCOCC1	.	33	.	.	.
Cc1onc(-c2ccccc2)c1C(=O)N1CCc2ccccc21	.	.	.	.	.
Cc1cccc(Nc2ccccc2C(=O)OCC(=O)N2CCOCC2)c1C	.	34.6	.	.	.
Cc1cc(C)c(CSc2ncc(-c3ccc([N+](=O)[O-])cc3)[nH]2)c(C)c1	.	49	.	.	.
O=c1c2ccccc2ncn1CCCSc1ccccc1	.	.	.	.	.
CCOC(=O)c1c(NC(=O)CSc2nnc(CNc3ccc(OC)cc3)n2C)sc(C)c1C	.	.	.	-6.64	.
Cc1nc(N)sc1N=Nc1ccc(F)cc1	.	.	.	.	.
CCCCCCOC(=O)C[N+](C)(C)CCOC1CC2CCC1(C)C2(C)C (stereo not given)	.	37	.	.	.

Assay outcomes from PubChem BioAssay.
